Measured values taken from PubChem BioAssay (NCI).
About 79,000 compounds went through this panel and 15% of them were active in at least one assay; those are over-represented in the sample as a whole. Unmarked numbers belong to inactive results. The source made the active and inactive calls. Cut-off read from the data, not from the text of the source: active = growth inhibition above about 70%; inactive = the rest.

What was measured:
[1] = NCI Yeast Anticancer Drug Screen. Data for the rad50 strain (AID 155);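 note: 0% = growth of vehicle-only cultures of the same strain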; conditions: S. cerevisiae rad50 strain growth inhibition, active compounds read high
Procedure, shortened: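 Readout: growth inhibition relative to vehicle-treated cultures. Compound exposure was carried out in a genetically defined yeast strain deficient in DNA damage repair.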

[2] = NCI Yeast Anticancer Drug Screen. Data for the mec2-1 strain (AID 157); conditions: S. cerevisiae mec2-1 strain, active compounds read high
Procedure, shortened: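 Strain: mec2-1 (DNA repair/cell cycle alteration). Compound exposure, then growth measured; inhibition expressed relative to vehicle.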

[3] = NCI Yeast Anticancer Drug Screen. Data for the sgs1 mgt1 strain (AID 161);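 note: 0% = growth of cultures given vehicle only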; conditions: S. cerevisiae sgs1 mgt1 strain, active compounds read high
Procedure, shortened: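 Mutant yeast exposed to compound; growth scored against vehicle-only wells.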

[4] = NCI Yeast Anticancer Drug Screen. Data for the cln2 rad14 strain (AID 165);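 note: 0% = growth equal to vehicle treated cultures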; conditions: S. cerevisiae cln2 rad14 strain, active compounds read high
Procedure, shortened: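 Compounds are applied to the cln2 rad14 yeast strain, and growth is then compared with that of vehicle-treated cultures to give inhibition.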

[5] = NCI Yeast Anticancer Drug Screen. Data for the bub3 strain (AID 167); conditions: S. cerevisiae bub3 mutant strain, active compounds read high
Procedure, shortened: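 Readout: yeast growth inhibition, expressed relative to vehicle-only wells. The test organism is a mutant strain from a panel with lesions in DNA repair or checkpoint genes.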

[6] = NCI Yeast Anticancer Drug Screen. Data for the mlh1 rad18 strain (AID 175); conditions: S. cerevisiae mlh1 rad18 strain growth inhibition, active compounds read high
Procedure, shortened: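 Read-out is yeast growth inhibition, calculated against vehicle-only controls. The compound was applied to a strain engineered with DNA damage repair alterations.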

[7] = at 5.0 µM (retest, dose inferred, filed as 0.5)
[8] = at 50.0 µM (retest, dose inferred, filed as 5.0)

| SMILES | growth inhibition [1, 7] [%] | growth inhibition [1, 8] | growth inhibition ([1]; at 50.0 µM) | growth inhibition [2, 7] [%] | growth inhibition [2, 8] | growth inhibition ([2]; at 50.0 µM) | growth inhibition [3, 7] [%] | growth inhibition [3, 8] | growth inhibition ([3]; at 50.0 µM) | growth inhibition [4, 7] [%] | growth inhibition [4, 8] | growth inhibition ([4]; at 50.0 µM) | growth inhibition [5, 7] [%] | growth inhibition [5, 8] | growth inhibition ([5]; at 50.0 µM) | growth inhibition [6, 7] [%] | growth inhibition [6, 8] | growth inhibition ([6]; at 50.0 µM) |
| --- | --- | --- | --- | --- | --- | --- | --- | --- | --- | --- | --- | --- | --- | --- | --- | --- | --- | --- |
| CCOC(=O)/C(Cl)=C(\OCC)C(=O)OCC | 14 | 10% | -6.4% | 6 | 13% | 12.3% | 2 | 19% | 20% | -5 | 19% | 44.9% | -1 | 8% | 26.4% | 12 | 22% | 21.1% |
| Cc1ccccc1N1CCN(c2c3c(nc4ccccc24)CCCCC3)CC1 | -4 | 94% (active) | 97.2% (active) | 7 | 94% (active) | 97% (active) | 7 | 95% (active) | 97.2% (active) | -3 | 95% (active) | 96.4% (active) | -9 | 95% (active) | 97.5% (active) | -4 | 94% (active) | 96.5% (active) |
| COc1ccc(OC)c(C(Cc2ccnc3ccccc23)Cc2ccnc3ccccc23)c1 | 1 | 97% (active) | 99% (active) | -14 | 97% (active) | 99.2% (active) | 3 | 99% (active) | 99% (active) | 1 | 99% (active) | 98.6% (active) | 10 | 98% (active) | 98.8% (active) | -3 | 97% (active) | 98.8% (active) |
| CC(C)OC(=O)c1ccc(NCc2cc(O)ccc2O)cc1Cl | 61 | 99% (active) | 89.8% (active) | 41 | 99% (active) | 90.3% (active) | 55 | 99% (active) | 91.6% (active) | 63 | 100% (active) | 89.5% (active) | 53 | 100% (active) | 88.9% (active) | 49 | 98% (active) | 88% (active) |
| Cc1ccc(O)c(Cc2ccccc2Cl)c1 | -2 | 99% (active) | 99.3% (active) | -7 | 99% (active) | 99.3% (active) | -4 | 98% (active) | 99.5% (active) | -19 | 99% (active) | 99% (active) | -13 | 99% (active) | 92.7% (active) | -5 | 99% (active) | 99% (active) |
| O=C(O)c1ccc2c(c1)CC1(C2)Cc2cc3c(cc2C1=O)CCC3 (stereo unspecified) | 34 | 34% | 84.3% (active) | 22 | 22% | 83.8% (active) | 19 | 19% | 79.5% (active) | 21 | 21% | 83.1% (active) | 12 | 12% | 81.8% (active) | 25 | 25% | 79.9% (active) |
| CN(Cc1cnc2nc(N)nc(N)c2n1)c1ccc(C(=O)NC(CCC(=O)O)C(=O)O)cc1 (stereo unspecified) | 2 | 5% | 37.2% | -16 | 79% (active) | 88% (active) | 9 | 53% | 45.8% | 0 | -10% | 1.4% | 1 | -6% | -9.7% | -19 | -9% | 25.1% |
